Test results published in PubChem BioAssay (Tox21).
Several values for one entry are separate records, joined by “and”; a condition that tells them apart may be missing. Equal entries are not always repeated. Results filed as inconclusive are left out. A call without a number means that no potency is given here. Some structures have more than one record in an assay (separate samples or runs), and their calls can disagree. Activity calls are given as the source filed them. Unless noted, calls come from the whole dose curve; as a rule, active = well fitted curve in the direction sought with a large enough effect in the repeat runs; inconclusive = weak or mixed curves; inactive = no such curve, though single readings can be large; an effect the other way counts as inactive or inconclusive.

Legend:
[1] = qHTS assay to identify small molecule agonists of the hypoxia (HIF-1) signaling pathway - cell viability counter screen (AID 1224844; calls by dose curve; note: nearly all actives have a fitted effect of over 50% in size)
How it was run: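 Multiplexed with the HRE beta-lactamase assay, this viability read used CellTiter-Glo luminescence (30 min, RT) on HRE-bla ME-180 cells treated 17 hrs with compounds in 0.5% dialyzed FBS medium.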

[2] = qHTS assay to identify small molecule agonists of H2AX (AID 1224845; active = well fitted activation curve with a large enough effect in the signal ratio in the repeat runs, not every such curve was filed as active; the % refers to the signal ratio)
How it was run: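 Wild-type CHO-K1 cells, plated overnight, exposed 3hr at 37C to 15 concentrations (0.76% DMSO final). Lysed, then HTRF anti-pH2AX (S139) cryptate and anti-H2AX-d2 antibodies, 24 hr room temperature; 665/620 nm emission read.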

[3] = qHTS assay to identify small molecule agonists of the hypoxia (HIF-1) signaling pathway (AID 1224846; active = well fitted activation curve with a large enough effect in the signal ratio in the repeat runs, not every such curve was filed as active; the % refers to the signal ratio)
How it was run: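 Hypoxia-pathway activation was scored as increased beta-lactamase from an HRE-controlled reporter in ME-180 cells; plated at 2,000 cells per well with 0.5% dialyzed FBS, they were exposed 17 hrs to compounds and then given CCF4-AM.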

[4] = qHTS assay to identify small molecule agonists of H2AX - cell viability counter screen (AID 1224847; calls by dose curve; note: nearly all actives have a fitted effect of over 30% in size; note: potency is the fitted concentration of half-maximal effect; for activity change, negative = cytotoxicity: top concentration of the series differs between compounds)
How it was run: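 Compounds tested at 15 concentrations were incubated 3 hr at 37C with wild-type CHO-K1 cells; cellular ATP-based luminescence (CellTiter-Glo) indicated viability.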

[5] = qHTS assay to identify small molecule antagonists of the estrogen related receptor (ERR) signaling pathway from Tox21 library (AID 1224848); note: nearly all actives have a fitted effect of over 50% in size; note: potency is the fitted concentration of half-maximal effect
How it was run: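 ERR reporter cell line (from NTP) seeded 2,000 cells/well, rested 6 h at 37 C/5% CO2, then pin-dosed with compounds in DMSO. After 18 h at 37 C, ONE-Glo added; luminescence read after 30 min at room temperature.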

[6] = qHTS assay to identify small molecule agonists of the estrogen related receptor (ERR) signaling pathway from Tox21 library (AID 1224849; calls by dose curve; note: nearly all actives have a fitted effect of over 15% in size); details: ERR reporter cell line, ONE-Glo luciferase, 18 h; at 92.4 µM (top of the series) unless noted
How it was run: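 Six hours post-seeding at 37 C/5% CO2, ERR cells receive DMSO-solubilised compounds; after 18 h at 37 C, ONE-Glo reagent is applied and luminescence recorded.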

[7] = qHTS RealTime-Glo MT Cell Viability Assay in HepG2 cells - 24 hour (AID 1224867); note: nearly all actives have a fitted effect of over 50% in size
How it was run: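 Luminescence read-out: viable HepG2 cells reduce a prosubstrate to a NanoLuc substrate, giving a signal proportional to live cell number. Reads taken at 0, 8, 16, 24, 32 and 40 h of compound exposure at 37 C.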

[8] = qHTS RealTime-Glo MT Cell Viability Assay in HEK293 cells - 32 hour (AID 1224868); note: top concentration of the series differs between compounds; nearly all actives have a fitted effect of over 50% in size
How it was run: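 Nonlytic real-time viability readout: viable cells convert prosubstrate to NanoLuc substrate, giving luminescence proportional to live cell number. HEK293, 600 cells/well, compound added after 5 h, continuous culture at 37 C.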

[9] = qHTS RealTime-Glo MT Cell Viability Assay in HepG2 cells - 40 hour (AID 1224870); note: nearly all actives have a fitted effect of over 50% in size
How it was run: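 HepG2 cells (600/well) mixed with RealTime-Glo MT reagent, settled 5 h at 37 C/5% CO2 before compound addition. Nonlytic NanoLuc luminescence from viable-cell prosubstrate reduction read repeatedly during 40 h treatment at 37 C.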

[10] = A CellTox Green Cytotoxicity Assay to monitor cytotoxicity in HEK293 cells - 0 hour (AID 1224869); note: nearly all actives have a fitted effect of over 50% in size
How it was run: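 Seeding of HEK293 cells together with cytotoxicity dye preceded a 5 h incubation at 37 C/5% CO2. Test compounds in DMSO were then added and fluorescence monitored across 40 h.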

Row | Compound | activity change, negative = cytotoxicity [1] | activation (H2AX phosphorylation) [2] | activation [3] | activity change, negative = cytotoxicity [4] | activity, negative = inhibition [5] | activity change, positive = activation [6] | activity change, negative = cytotoxicity [7] | activity change, negative = cytotoxic [8] | activity change, negative = cytotoxic [9] | outcome [2] | Potency [4] | Potency [1] | outcome [3] | Potency [5] | Potency [7] | Potency [8] | Potency [10] | Potency [9]
1 | CCCCCCCCCCCCCC=O | 0.368% [at 6.97 µM] (inactive) | -4.49% [at 14 µM] (inactive) | -0.206% [at 7.01 µM] (inactive) | 0.845% [at 14 µM] (inactive) | -0.715% [at 8.39 µM] (inactive) | -0.514% [at 8.39 µM] (inactive) | -6.68% [at 6.97 µM] (inactive) | 5.71% [at 6.97 µM] (inactive) | -13.1% [at 6.97 µM] (inactive) | – | – | – | – | – | – | – | – | –
2 | N[C@H](C(=O)O)c1ccc(O)cc1 | 4.56% [at 15.8 µM] (inactive) | – | 0.0786% [at 15.8 µM] (inactive) | – | 2.86% [at 19 µM] (inactive) | 1.6% [at 19 µM] (inactive) | -0.341% [at 15.8 µM] (inactive) | 3.67% [at 15.8 µM] (inactive) | 1.99% [at 15.8 µM] (inactive) | inactive | inactive | – | – | – | – | – | – | –
3 | NC(CSCC(=O)O)C(=O)O (centres undefined) | – | – | – | – | – | 5.41% [at 42.5 µM] (inactive) | – | – | – | inactive | inactive | inactive | inactive | inactive | inactive | inactive | inactive | inactive
4 | O=C1CC2CC1C1CCCC21 (centres undefined) | – | – | – | – | – | -0.257% (inactive) | – | – | – | inactive | inactive | inactive | inactive | inactive | inactive | inactive | – | inactive
5 | C/C=C(\C)C#N | – | – | – | – | – | 0.294% (inactive) | – | – | – | inactive | inactive | inactive | inactive | inactive | inactive | inactive | – | inactive
6 | COC(=O)NN | – | – | – | – | – | -24.9% (inactive) | – | – | – | inactive | inactive | inactive | inactive | inactive | inactive | inactive | inactive | inactive
7 | COC(=O)CC(C)=O | – | – | – | – | – | 2.59% (inactive) | – | – | – | inactive | inactive | inactive | inactive | inactive | inactive | inactive | inactive | inactive
8 | CC(=O)c1ccccc1O | – | – | – | – | – | 0.43% (inactive) | – | – | – | inactive | inactive | inactive | inactive | inactive | inactive | inactive | – | inactive
9 | CCCCCCOC(=O)CCCCC(=O)OCCCCCC | – | – | – | – | – | 5.81% (inactive) | – | – | – | inactive | inactive | inactive | inactive | inactive | – | inactive | inactive | inactive
10 | O=S(O)CO | – | – | – | – | – | 4.77% (inactive) | – | – | – | inactive | inactive | inactive | inactive | inactive | inactive | inactive | – | inactive
11 | CN(C(=O)c1c(O)c2ccccc2n(C)c1=O)c1ccccc1 | – | – | – | – | – | 0.397% [at 42.5 µM] (inactive) | – | – | – | inactive | inactive | inactive | inactive | inactive | inactive | inactive | – | inactive
12 | NS(=O)(=O)c1cc(C(=O)NN2C[C@H]3[C@H]4CCC(C4)[C@H]3C2)ccc1Cl | – | – | – | – | – | -1.11% [at 42.5 µM] (inactive) | – | – | – | inactive | inactive | inactive | inactive | inactive | inactive | inactive | inactive | inactive
13 | CCCCCCCCCCCCN(CCCCCCCCCCCC)CCCCCCCCCCCC | – | – | – | – | – | 5.6% (inactive) | – | – | – | inactive | inactive | inactive | inactive | inactive | inactive | inactive | – | inactive
14 | COc1cc(C(=O)N2CCCCCCC2)cc(OC)c1OC | – | – | – | – | – | 8.77% [at 42.5 µM] (inactive) | – | – | – | inactive | inactive | inactive | inactive | inactive | inactive | inactive | inactive | inactive
15 | O=c1cc(CO)occ1O | – | – | – | – | – | 3.24% [at 42.5 µM] (inactive) | – | – | – | inactive | inactive | inactive | inactive | inactive | inactive | inactive | inactive | inactive
16 | CS(=O)(=O)O | – | – | – | – | – | 3.34% (inactive) | – | – | – | inactive | inactive | inactive | inactive | inactive | inactive | inactive | inactive | inactive
17 | CCCCOCCOCCOCCCC | – | – | – | – | – | 0.577% (inactive) | – | – | – | inactive | inactive | inactive | inactive | inactive | inactive | inactive | inactive | inactive
18 | CCCCC(CC)COC(=O)c1ccccc1O (centres undefined) | – | – | – | – | – | 5.6% [at 42.5 µM] (inactive) | – | – | – | inactive | inactive | inactive | inactive | inactive | inactive | inactive | inactive | inactive
19 | CC(=O)CC(C)C | – | – | – | – | – | 1.24% (inactive) | – | – | – | inactive | inactive | inactive | inactive | inactive | inactive | inactive | inactive | inactive
20 | CC(C)(c1ccc(O)cc1)c1ccc(O)cc1 | – | – | – | – | – | -29.8% (inactive) and -30.2% (inactive) | – | – | – | inactive | inactive and 103 µM (active) | inactive | inactive | 30.3 µM (active) | inactive | – | inactive | inactive
21 | CN1CCN(c2cc3c(cc2F)c(=O)c(C(=O)O)cn3-c2ccc(F)cc2)CC1 | – | – | – | – | – | -10.8% [at 42.5 µM] (inactive) | – | – | – | inactive | inactive | inactive | inactive | inactive | inactive | inactive | inactive | inactive
22 | Nc1c[n+](N2CCOCC2)no1 | – | – | – | – | – | 0.251% [at 42.5 µM] (inactive) | – | – | – | inactive | inactive | inactive | inactive | inactive | inactive | inactive | – | inactive
23 | O=C1CCCN1C1CCCCC1 | – | – | – | – | – | -1.04% (inactive) | – | – | – | inactive | inactive | inactive | inactive | inactive | inactive | inactive | inactive | inactive
